The whole screen tested about 4,000 compounds, of which about 60 (2%) were called active.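 Rule for the calls: active = duplicate-averaged calcium fluorescence ratio at least three times the standard deviation of buffer wells, a nonspecific response in parental cells; inactive = the rest.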 Many of the other results were omitted from the sample, so actives are more common in it than they were.

For 56 compounds, fluorescence ratio F(max-min)/F0 results are on record in PubChem BioAssay AID624111 (Johns Hopkins Ion Channel Center, 2012).

The assay can be described thus: calcium flux effects in cells lacking MrgX1 – parental HEK293 cells, Fluo-4 calcium flux, counter-screen for MrgX1 antagonist project, confirmation (AID 624111). The note with it: parental HEK293, Fluo-4 calcium fluorescence, FDSS; at 10 µM. On the technique in general: A change in cytosolic calcium serves as a functional read-out for many receptors and channels.
As for `Cc1ccc(OC(=O)c2cc3ccccc3o2)cc1`, the fluorescence ratio F(max-min)/F0 result is “inactive”.

On to `COc1cc(CCC(=O)Nc2ccncc2Cl)cc(OC)c1OC`, for which the fluorescence ratio F(max-min)/F0 entry was “inactive”. For the compound `COc1ccc2c(c1)OC(O)(C(F)(F)C(F)F)CC2=O` (stereo unspecified), the fluorescence ratio F(max-min)/F0 entry was “inactive”. Consider `COc1cc(C(F)(F)F)nc2c(Br)c(C(C)(C)C)nn12`, for which the fluorescence ratio F(max-min)/F0 entry is “inactive”. The entry for `CN(c1cccc(NC(=O)Nc2ccc(Cl)cc2)c1)S(C)(=O)=O` is “inactive”; for `Fc1cccc(Cl)c1COc1ccc(-c2nnco2)cc1` it is “inactive”. For `COc1cccc(CNC(=O)C2CCN(S(=O)(=O)c3cccc4cccnc34)CC2)c1`, the fluorescence ratio F(max-min)/F0 entry was “inactive”. As to `O=C(C1CCN(S(=O)(=O)c2cnc[nH]2)CC1)N1CCN(Cc2ccc3c(c2)OCO3)CC1`, the fluorescence ratio F(max-min)/F0 entry is “inactive”.

Regarding `O=c1cc(CSc2ccccn2)nc(N2CCN(c3ccccc3)CC2)[nH]1`, the fluorescence ratio F(max-min)/F0 entry was “inactive”.

For the compound `Cc1cc(=O)oc2cc(NC(=O)C3CC(=O)N(Cc4ccccc4)C3)ccc12` (stereo unspecified), the fluorescence ratio F(max-min)/F0 result was “inactive”. Turning to `COCc1nnc(NC(=O)c2ccc3c(c2)OCO3)s1`, the fluorescence ratio F(max-min)/F0 entry was “inactive”.

In the case of `COc1cccc(-c2cnc(OC(C)(C)C)nc2OC(C)(C)C)c1`, the fluorescence ratio F(max-min)/F0 result was “inactive”. The entry for `O=C(Nc1ccc(Br)cc1F)C1CC(=O)N(C2CCCCC2)C1` (stereo unspecified) is “inactive”; for `CC(C)CC(=O)NC(=S)NNC(=O)c1cccc([N+](=O)[O-])c1` it is “inactive”; for `COc1cc2c(cc1O)C(SC)=NC(C)(C)C2` it is “inactive”. For the compound `COC(=O)c1c(NC(=O)c2c(Cl)cnn2C)sc(C)c1C`, the fluorescence ratio F(max-min)/F0 entry is “inactive”. To `COC(=O)Cn1c(O)c(N=NC(=O)OC)c2ccccc21` belongs “inactive”; to `O=C(Nc1nc2c(F)cc(F)cc2s1)C1COc2ccccc2O1` (stereo unspecified), “inactive”; to `Cc1ccc2nc(-c3ccc(NC(=O)c4cccnc4)cc3)oc2c1`, “inactive”. The entry for `CCOCc1nnc(NC(=O)CCC2CCCCC2)s1` is “inactive”; for `C=CCNC(=O)c1cc(-c2ccccc2O)on1` it is “inactive”.

As to `O=C(O)CSC(NC(=O)c1cccnc1)(C(F)(F)F)C(F)(F)F`, the fluorescence ratio F(max-min)/F0 entry was “inactive”. As for `CCOc1ccc(NC(=O)CCNC(=O)c2ccc(Br)cc2)cc1`, the fluorescence ratio F(max-min)/F0 result was “inactive”. To `COC(=O)c1ccc(C2C3=C(Nc4nnnn42)c2ccccc2OC3)cc1` (stereo unspecified) belongs “inactive”; to `N#CC1=C(N)Oc2c(sc3ccccc23)C1c1ccco1` (stereo unspecified), 0.504 (active).

Take `COc1ccc([N+](=O)[O-])cc1NC(=O)COC(=O)/C=C/c1ccco1`: the fluorescence ratio F(max-min)/F0 entry is “inactive”. As to `CCOc1ccc(C(=O)NC2CCN(S(=O)(=O)CC)CC2)cc1`, the fluorescence ratio F(max-min)/F0 entry was “inactive”. For `COc1ccc(C(=O)NC(=S)NNC(=O)c2c(-c3ccccc3)noc2C)cc1`, the fluorescence ratio F(max-min)/F0 entry is “inactive”. `COc1ccc(C(=O)NC(=S)NNC(=O)CCc2ccccc2)cc1`: the fluorescence ratio F(max-min)/F0 entry is “inactive”. As for `COc1ccc(-n2c(SCC(=O)NCc3ccco3)nnc2-c2c[nH]c3ccccc23)cc1`, the fluorescence ratio F(max-min)/F0 result was “inactive”. Turning to `C=CCNC(=O)c1csc(-c2ccccc2)n1`, the fluorescence ratio F(max-min)/F0 result was “inactive”. `COc1ccc(Nc2nc(-c3cccnc3)nc3ccccc23)cn1`: the fluorescence ratio F(max-min)/F0 result is “inactive”.

As for `Cc1ccc(N/C(N)=N/c2nc(C(F)(F)F)cc(C(F)(F)F)n2)cc1`, the fluorescence ratio F(max-min)/F0 entry is “inactive”.

On to `O=C1CCCN1CCCNC(=S)Nc1ccc(F)c(Cl)c1`, for which the fluorescence ratio F(max-min)/F0 result was “inactive”.

For the compound `O=C1Cc2ccccc2Sc2ccc(Cl)cc21`, the fluorescence ratio F(max-min)/F0 entry is “inactive”.

Turning to `Cc1ccnc(NC(=O)C(C)N2C(=O)c3ccccc3C2=O)c1` (stereo unspecified), the fluorescence ratio F(max-min)/F0 result was “inactive”. Regarding `CC(=O)N1c2ccc(S(=O)(=O)N3CCCC(C(=O)Nc4cccc(Cl)c4)C3)cc2CC1C` (stereo unspecified), the fluorescence ratio F(max-min)/F0 result is “inactive”. As to `CCCCOC(=O)CNc1nnc(SCC(=O)OCC)[nH]c1=O`, the fluorescence ratio F(max-min)/F0 entry is “inactive”. As to `O=S(=O)(c1ccc2ccccc2c1)N1CCN(S(=O)(=O)N2CCOCC2)CC1`, the fluorescence ratio F(max-min)/F0 result was “inactive”. Take `CCOC(=O)C1=C(O)CSC1=Nc1cccc(Cl)c1`: the fluorescence ratio F(max-min)/F0 result is “inactive”. `COc1ccc(S(=O)(=O)N2CCOCC2)c(C)c1C`: the fluorescence ratio F(max-min)/F0 result was “inactive”.

For `O=C(c1ccc(OC2CCN(C(=O)c3cccnc3)CC2)cc1)N1CCCCCC1`, the fluorescence ratio F(max-min)/F0 result is “inactive”. On to `COc1cc(C2/C(=C(\O)c3ccc4c(c3)CC(C)O4)C(=O)C(=O)N2Cc2ccco2)ccc1O` (stereo unspecified), for which the fluorescence ratio F(max-min)/F0 entry was “inactive”.

Turning to `Nc1ccc(Oc2ccc(Cl)cc2)cc1`, the fluorescence ratio F(max-min)/F0 entry was “inactive”. On to `CCc1cc(=O)oc2cc(C)cc(OCC(=O)N3CCC[C@@H]3C(=O)O)c12`, for which the fluorescence ratio F(max-min)/F0 entry was “inactive”. Regarding `Clc1ccc(-c2nc3ccccn3c2CN2CCSCC2)cc1`, the fluorescence ratio F(max-min)/F0 result is “inactive”.

For `Cc1cccc(-n2c(Cc3cc(=O)[nH]c(=O)[nH]3)nnc2SC(C)C)c1`, the fluorescence ratio F(max-min)/F0 result was “inactive”. As to `O=C(Cc1nc2ccccc2[nH]c1=O)c1ccc(Cl)cc1`, the fluorescence ratio F(max-min)/F0 entry was “inactive”. On to `O=C1C(Cc2ccc(O)cc2)NC(=S)N1Cc1ccccc1` (stereo unspecified), for which the fluorescence ratio F(max-min)/F0 result is “inactive”.

Regarding `Cc1ccnc(-n2sc3ccccc3c2=O)n1`, the fluorescence ratio F(max-min)/F0 result was “inactive”.

In the case of `Cc1ccc(Nc2nc(-c3ccc(O)cc3O)cs2)nc1`, the fluorescence ratio F(max-min)/F0 result is “inactive”.

Take `O=C(COc1ccc(Cl)cc1)NC(=S)Nc1ccccc1N1CCOCC1`: the fluorescence ratio F(max-min)/F0 result was “inactive”. As to `O=C(Nc1cccc(Cl)c1)c1cncn1-c1ccc(F)cc1`, the fluorescence ratio F(max-min)/F0 entry was “inactive”. To `Clc1ccc(C=NC23CN4CN(CN(C4)C2)C3)cc1` belongs “inactive”; to `CCOC(=O)c1c(NC(=O)CSc2cn(CC)c3ccccc23)sc2c1CCC2`, “inactive”; to `Cc1ccc(-c2nn(C(C)(C)C)c3ncnc(N)c23)cc1`, “inactive”.
